# Bioassay records from PubChem BioAssay.
# A selection: hits, their analogues and other compounds. The true share with any hit is near 2.4%.
# PP1 inh: counter-screen for PP5 inhibitors: inhibitors of human PP1-alpha; purified PP1alpha, OMFP fluorescence; 320,000 compounds, 0.9% hits; P62136; inhibition, % at 6.7 µM;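 active = inhibition above the mean inhibition of all tested compounds plus 3 SD, computed separately for each screening campaign, cut at about 15% in these data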
# Target sequence (P62136 whole entry, looked up): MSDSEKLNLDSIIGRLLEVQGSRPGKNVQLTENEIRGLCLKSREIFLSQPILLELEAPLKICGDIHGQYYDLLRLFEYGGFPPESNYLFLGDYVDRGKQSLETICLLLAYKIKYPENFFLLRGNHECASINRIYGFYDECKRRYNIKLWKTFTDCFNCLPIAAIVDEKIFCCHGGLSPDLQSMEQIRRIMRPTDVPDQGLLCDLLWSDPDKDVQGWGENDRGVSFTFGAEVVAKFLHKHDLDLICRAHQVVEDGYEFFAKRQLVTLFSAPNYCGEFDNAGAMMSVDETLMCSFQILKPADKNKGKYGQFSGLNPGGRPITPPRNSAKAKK
# NadD block: blocks S. aureus nicotinate mononucleotide adenylyltransferase; AID 602399; purified NadD enzyme, colorimetric absorbance read-out; 360,000 compounds, 0.78% hits; inhibition, % at 20 µM; in the data active = inhibition above about 26%
# Rpn11 block: blocks the human proteasome subunit Rpn11; human 26S proteasome, Ub4-pepOG fluorescence polarization; 20S core pre-blocked with epoxomicin; inhibition, % at 20 µM; 360,000 compounds, 0.59% hits;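 active = inhibition at 20 µM, scaled to each plate's controls, above about 33%, limit read from the data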
# PREPL inhibitor: human PREPL enzyme inhibition; 320,000 compounds, 0.68% hits; Q4J6C6; inhibition, % at 5.96 µM; recombinant PREPL, fluorescence polarization activity-based probe; AID 2751; in the data active = inhibition above about 43%;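 note: 0% = enzyme with DMSO and 100% = wells lacking enzyme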
# PP5 primary: PP5 (human) phosphatase inhibition; P53041; purified PP5c, OMFP substrate fluorescence; inhibition, % at 6.7 µM; 320,000 compounds, 0.18% hits; AID 1987;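 active = inhibition above the campaign's mean inhibition across all tested compounds plus 3 SD, cut at about 9.5% in these data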;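 note: 0% = DMSO only and 100% = 100 µM cantharidin control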
# PP1 inh confirm: human PP1 phosphatase inhibition, confirmation | shares compounds with PP1 inh | purified PP1alpha, OMFP substrate fluorescence | inhibition, % at 6.7 µM | 1,900 compounds, 52% hits | AID 2358;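 active = mean PP1 inhibition above a set limit taken from the earlier primary screen, cut at about 15% in these data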
# PP5 inh counter: counter-screen for PP1 inhibitors: human PP5 phosphatase inhibition | shares compounds with PP1 inh | purified PP5c, OMFP fluorescence | inhibition, % at 6.7 µM | 1,900 compounds, 4% hits | AID 2360;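 active = mean PP5 inhibition over triplicate wells above about 9.5% taken from the earlier PP1 screen, limit read from the data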
# Numbers without * were called inactive; nt = no result shown.
SMILES,PP1 inh,NadD block,Rpn11 block,PREPL inhibitor,PP5 primary,PP1 inh confirm,PP5 inh counter
CC(C)(C)c1ccc(NC(=O)COc2ccc(-n3ccnc3)cc2)cc1,18*,23,4,-39,2,4,-1
CNC(=O)C[C@H]1C(=O)N(c2ccccc2)C[C@@H]1C,nt,-5,-2,nt,nt,nt,nt
O=C(O)C1Nc2ccc(OC(F)(F)F)cc2C2C=CCC12 (centres undefined),22*,nt,nt,11,-1,4,-1
O=C(NCCc1ccccc1)c1nc2c(nnn2Cc2ccccc2Cl)c(=O)[nH]1,47*,17,8,3,0,21*,-1
COc1ccc(/C=C2\SC(=S)N(CCC(=O)Nc3ccc(O)cc3)C2=O)cc1,2,9,-2,20,3,nt,nt
CCC1Nc2ncnc(N3CCc4ccccc4C3)c2N(Cc2ccc(Br)cc2)C1=O (centres undefined),nt,19,14,nt,nt,nt,nt
CC(C)c1cc2c(c(O)c1O)[C@@]13CCCC(C)(C)C1CC2OC3=O (some centres undefined),44*,-3,-14,3,0,2,-4
CC(=O)Nc1ccc(N2C(C(C)=O)=NN(c3ccc(Cl)cc3)C2c2sccc2C)cc1 (centres undefined),0,1,11,-2,3,nt,nt
Cc1cccc(C)c1Nc1nnc(SCC(=O)Nc2cc(S(=O)(=O)N3CCCCC3)ccc2Cl)s1,24*,6,9,-7,4,21*,0
O=c1cc(-c2cc3ccccc3o2)c2cc(O)ccc2o1,3,-6,-3,-116,1,nt,nt
Cc1ccc(Oc2nnc(-c3ccc(C)cc3)c3ccccc23)cc1,41*,8,3,-1,2,-8,-8
O=C1NC(=S)N/C1=C/c1ccc2ccccc2c1,-2,2,4,9,2,nt,nt
O=C1Nc2cc(C(=O)N3CCN(c4ccccc4F)CC3)ccc2NC1CSCc1ccccc1F (centres undefined),19*,nt,nt,3,1,33*,1
CCCNC(=O)COc1coc(CN2CCN(c3ccccc3OC)CC2)cc1=O,-3,-2,2,4,-1,nt,nt
Cc1ccc2nc(/N=C(\N)NC(=O)NC3CCCCC3)nc(C)c2c1,22*,-1,5,1,2,33*,1
COc1ccc2[nH]c(=O)c(CN(CCO)S(=O)(=O)c3c(C)ccc4nsnc34)cc2c1,55*,3,-4,3,2,0,0
O=[N+]([O-])c1cc(Cl)ccc1N1CCCC1,1,7,-12,15,-1,nt,nt
CCOC(=O)CN1C(=O)N[C@@H](CCc2ccccc2)[C@H](C(=O)OC)[C@H]1C,-3,-11,-3,5,1,nt,nt
CC(C)(C)c1nc2ccccc2c2nnc(SCC(=O)Nc3nccs3)n12,0,4,5,2,0,nt,nt
O=C(O)CSCC(=O)N(Cc1ccccc1)c1nc(-c2ccccc2)c(-c2ccccc2)s1,26*,24,23,-10,6,19*,-1
CC(CCc1ccco1)NC(=O)CCc1nnc2ccc(NCc3ccc(Cl)cc3)nn12 (centres undefined),22*,6,2,8,3,17*,-4
COc1ccc(C[C@H]2CN3C(=NC[C@@H]3Cc3ccc(O)cc3)N2CCNC(=O)c2ccc(C)c(Br)c2)cc1,13,12,-1,30,4,nt,nt
Cc1cc(N2C(=O)C(O)=C(C(=O)c3cc4ccccc4o3)C2c2ccc(OC(C)C)cc2)no1 (centres undefined),23*,16,0,12,0,34*,-2
COc1ccc(N=Nc2ccc(N)nc2N)cc1,4,-8,11,17,3,nt,nt
N#Cc1c(NC(=O)COC(=O)C2CC3C=CC2C3)oc(-c2ccccc2)c1-c1ccccc1 (centres undefined),19*,-1,3,0,-2,10,-3
SMILES,PP1 inh,NadD block,Rpn11 block,PREPL inhibitor,PP5 primary,PP1 inh confirm,PP5 inh counter
CCOc1ncccc1C(=O)NNC(=O)CSc1ccc(Cl)cc1,nt,-1,2,10,nt,nt,nt
COc1ccc(N2CCN(Cc3nc4ccccc4c(=O)[nH]3)CC2)cc1,-3,-7,12,12,1,nt,nt
Cn1c(=O)c(C(=O)Nc2ncccc2O)c(O)c2ccccc21,28*,9,-4,-2,1,30*,-5
Cc1cc(-c2nnc3n2N=C(c2ccc(-c4ccccc4)cc2)CS3)n[nH]1,34*,27,13,-28,0,23*,-1
O=C(COc1ccccc1)Nc1ccc(N2CCN(C(=O)c3ccco3)CC2)cc1,0,-3,3,42,1,nt,nt
OCCN1CCN(Cc2cc(Cl)c3cccnc3c2O)CC1,-5,-2,1,9,4,nt,nt
O=C(COC(=O)c1cc(=O)[nH]c2ccccc12)NC1CCCCC1,nt,1,-1,2,nt,nt,nt
CCN(Cc1ccccc1)c1ccccc1,nt,-2,1,nt,nt,nt,nt
CN(Cc1c(C(=O)N/N=C/c2ccccc2)nnn1-c1nonc1N)c1ccccc1,-2,11,2,3,2,nt,nt
O=C(Nc1cccc(S(=O)(=O)NC2=NCCCCC2)c1)c1cc(-c2ccccc2)nc2ccccc12,2,17,8,7,3,nt,nt
COc1ccccc1CNC(=O)C(NS(=O)(=O)c1ccc2c(c1)oc(=O)n2C)C(C)C (centres undefined),27*,-1,3,-1,0,-3,-1
COc1ccc2nc(N3C(=O)CNC3=S)sc2c1,-4,-1,9,-4,2,nt,nt
O=C(C1CCN(Cc2cn[nH]c2-c2ccc(F)cc2F)CC1)N1CCOCC1,43*,-2,-1,3,0,-3,-1
O=C(Nc1nc(-c2ccc(-c3ccccc3)cc2)cs1)C1=COCCO1,21*,-9,8,0,1,34*,-4
O=C(NCc1ccccc1Cl)c1ccc2sc([C@H]3C[C@H](O)[C@@H](CO)O3)nc2c1,nt,-1,2,nt,nt,nt,nt
CN(C)S(=O)(=O)c1cccc(NC(=O)c2cc(-c3cccs3)nn2-c2cccc(Cl)c2)c1,14,1,18,-10,3,nt,nt
CN(c1ccc(Cl)cc1)c1cc2c(c3c1ccn3C)C1CCC2O1 (centres undefined),nt,-3,18,nt,nt,nt,nt
CCOc1cc(/C=C2\C(=N)N3N=C(S(=O)(=O)CC)SC3=NC2=O)ccc1OC(=O)c1ccco1,7,6,35,38,-1,nt,nt
NS(=O)(=O)c1cccc(NC(=O)CSc2nc3nc(-c4cccs4)cc(C(F)(F)F)c3c(=O)[nH]2)c1,27*,17,9,2,4,21*,2
